PubChem BioAssay
“And” between values parts separate entries of the source, which are not always exact repeats. Identical values can stand only once. The source made the active and inactive calls. Unless noted, how the calls were made is not given here.

Key:
[1] = hESC survival regulators, cell-based (AID 493140); details: human embryonic stem cell survival screen; stronger effect = higher value;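 further: cells exposed to compounds for four days before counting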
[2] = test system: Aerobactin synthetase IucA (Klebsiella pneumoniae); assay: IucA aerobactin synthetase inhibitors, biochemical, Tocris library, absorbance (AID 1345561); details: purified IucA enzyme assay, absorbance (OD) read-out; stronger effect = lower value;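 tested at 8 µM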;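 further: 100% = enzyme without compound and 0% = no enzyme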
[3] = sensitizers of A549 cells to miR-34 induction, primary screen, imaging, A549 dox-inducible miR-34, nuclei and caspase counts (AID 1347080;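 active means compounds whose cell count with miR-34 switched on is under 0.7 times the count with it off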); details: A549 miR-34 inducible, Hoechst nuclei count, 48 h
[4] = inhibitors of Cryptococcus chitosan production, flow cytometry, Cibacron Brilliant Red staining (AID 1347148); details: Cryptococcus neoformans chitosan, stronger effect = lower value; at 10 µM unless noted;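 further: compound exposure lasted three days at 37 degrees C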
[5] = viability rescue of complex I mutant cybrids, primary screen, cell-based, galactose medium, ATP luminescence (AID 1645843;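 active means z-score of at least 1.8 in each of two replicates, scored against plate mean and spread of sample wells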;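 further: positive z means more ATP and so rescue of galactose-driven cybrid death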); details: complex I mutant cybrid cells, 72 h, stronger effect = higher value
[6] = circadian clock period modulators, cell-based, LOPAC library, luminescence reporter (AID 2774); details: circadian reporter cells, at 7 µM, actives lie on both sides;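 further: values are relative to mean of DMSO wells on each plate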
[7] = test system: Hepatitis C virus NS3 helicase; assay: HCV NS3 helicase inhibitors, primary screen, biochemical, fluorescence polarization, LOPAC1280 library (AID 687035; in the data active means inhibition above about 37%); details: Purified HCV NS3 helicase, Cy5-dT15 ssDNA binding fluorescence polarization; stronger effect = higher value; concentration not given here
[8] = Cy5 fluorescence quenching or enhancement artefacts, artefact control for HCV NS3 helicase inhibitor project, biochemical, LOPAC1280 (AID 687037); details: Cy5-DNA-NS3h complex fluorescence interference counterscreen
[9] = phospholipid biosynthesis inhibitors in animal cells, primary screen, cell-based, LOPAC library, screen 4 (AID 1347384); details: phospholipid biosynthesis inhibition screen, at 10 µM
[10] = liver-stage malaria parasite growth inhibition, primary screen, cell-based, HepG2, luciferase luminescence, HepG2 viability (AID 624349; in the data active means parasite load remaining mostly below about 12%, no sharp cut-off; inactive means mostly above about 10%;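 further: 100% = mean of DMSO negative control wells on the same plate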); details: P. berghei liver stage in HepG2, luciferase luminescence, concentration not given here; parasite load remaining: stronger effect = lower value; viability: measured here: HepG2 viability without parasites
[11] = modifiers of HSF1 nuclear foci, imaging, Selleck Cancer Library (AID 1347162; in the data active means plate-normalised HSF1 focus index below about 0.46); details: human cells, at 10 µM; SSMD: measured here: HSF1 foci SSMD mean; cell count: measured here: cell number; plate-normalised HSF1 focus index: stronger effect = lower value
[12] = survival rescue of mitochondrial mutant cells in low glucose, primary screen, MELAS cybrids, Rieske KO mouse fibroblasts, CellTiter-Glo (AID 1508586;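 active means mean z-score across replicates of 1.96 or higher in either the MELAS or the Rieske mutant cell line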;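 further: z relative to plate mean and SD of compound and empty wells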)
[13] = ovarian cancer cell viability with rucaparib, profiling panel, oncology-focused library, rucaparib conditional (AID 1508598;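 active means normalized viability below 100% at a tested concentration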); details: patient-derived ovarian cancer cells, CellTiter-Glo viability, 144 h, stronger effect = lower value
[14] = stronger effect = lower value, cell number ratio, induced over uninduced
[15] = measured here: relative caspase fold change +Dox/-Dox
[16] = measured here: total cells with miR-34 induction, stronger effect = lower value
[17] = measured here: total cells without miR-34 induction
[18] = MELAS cybrid survival, CellTiter-Glo 48 h, stronger effect = higher value
[19] = Rieske KO mouse fibroblast survival, CellTiter-Glo 72 h

CCCCCCCCCCCCC/C=C/[C@@H](O)[C@H](CO)NC(C)=O
inactive: survival [1] 95 | remaining activity [2] 114% | fold change [3, 14] 0.919 and 1.02 and 0.95 | fold fluorescence [4] 5.52 | z-score [5] -1.23
1.09 and 0.67 and 0.924: fold change [3, 15]
5360 and 6170 and 8250: cell count [3, 16]
5840 and 6040 and 8680: cell count [3, 17]

Oc1cc2c(cc1O)C(c1ccccc1)CNCC2 (centres undefined)
1.37 and 0.889: fold change [3, 15]
10500 and 10200: cell count [3, 16]
10600: cell count [3, 17]
inactive: period change [6] 0.125 h | inhibition [7] -3% | fluorescence ratio (interference) [8] 1 | remaining activity [2] 113% | fold change [3, 14] 0.993 and 0.954 | outcome [9] | z-score [5] 0.58 and 0.48

O=C1C(SCCO)=C(SCCO)C(=O)c2ccccc21
0.902 and 1.05 and 1.12: fold change [3, 15]
1190 and 1350 and 1420: cell count [3, 17]
1490 and 1050 and 1210: cell count [3, 16]
inactive: period change [6] -0.12 h | inhibition [7] -3% | fluorescence ratio (interference) [8] 1 | remaining activity [2] 112% | fold change [3, 14] 1.25 and 0.776 and 0.848 | fold fluorescence [4] 6.37 [at 161.1 µM] | outcome [9] | z-score [5] -1.04 and -0.82

O=C1Cc2c([nH]c3ccc(Br)cc23)-c2ccccc2N1
3640 and 4430 and 1010: cell count [3, 17]
64.2%: viability [10]
0.981 and 0.403 and 0.535: fold change [3, 15]
inactive: parasite load remaining [10] 33% | inhibition [7] 1% | fluorescence ratio (interference) [8] 1 | remaining activity [2] 115% | fold change [3, 14] 1.11 and 0.922 and 1.05 | outcome [9] | z-score [5] -0.785 and -0.43
4020 and 4080 and 1060: cell count [3, 16]
active: period change [6] -0.835 h

Cn1cc(C2=C(c3ccc(Cl)cc3Cl)C(=O)NC2=O)c2ccccc21
4130 and 6000 and 2470: cell count [3, 17]
inactive: period change [6] 0.025 h | inhibition [7] -3% | fluorescence ratio (interference) [8] 1 | remaining activity [2] 92.7% | fold change [3, 14] 0.99 and 0.96 and 1.01 | plate-normalised HSF1 focus index [11] 1.09 | outcome [9] | z-score [12, 18] -0.394 | viability ([13]; at 0.000305 µM, OCI-C5x cells, with rucaparib 10 µM, 100% = cells with rucaparib alone) 106% | viability ([13]; at 0.000305 µM, OCI-C5x cells, without rucaparib) 117% | viability ([13]; at 0.000305 µM, OCI-P5x cells, with rucaparib 20 µM, 100% = cells with rucaparib alone) 102% | viability ([13]; at 0.000305 µM, OCI-P5x cells, without rucaparib) 103% | viability ([13]; at 0.00122 µM, OCI-C5x cells, with rucaparib 10 µM, 100% = cells with rucaparib alone) 122% | viability ([13]; at 0.00122 µM, OCI-C5x cells, without rucaparib) 119% | viability ([13]; at 0.00122 µM, OCI-P5x cells, with rucaparib 20 µM, 100% = cells with rucaparib alone) 107% | viability ([13]; at 0.00488 µM, OCI-C5x cells, with rucaparib 10 µM, 100% = cells with rucaparib alone) 117% | viability ([13]; at 0.00488 µM, OCI-C5x cells, without rucaparib) 114% | viability ([13]; at 0.00488 µM, OCI-P5x cells, with rucaparib 20 µM, 100% = cells with rucaparib alone) 105% | viability ([13]; at 0.0195 µM, OCI-C5x cells, with rucaparib 10 µM, 100% = cells with rucaparib alone) 125% | viability ([13]; at 0.0195 µM, OCI-C5x cells, without rucaparib) 111% | viability ([13]; at 0.0781 µM, OCI-C5x cells, with rucaparib 10 µM, 100% = cells with rucaparib alone) 110% | viability ([13]; at 0.0781 µM, OCI-C5x cells, without rucaparib) 112% | viability ([13]; at 0.0781 µM, OCI-P5x cells, with rucaparib 20 µM, 100% = cells with rucaparib alone) 106% | viability ([13]; at 0.313 µM, OCI-C5x cells, with rucaparib 10 µM, 100% = cells with rucaparib alone) 122% | viability ([13]; at 0.313 µM, OCI-C5x cells, without rucaparib) 106% | viability ([13]; at 1.25 µM, OCI-C5x cells, with rucaparib 10 µM, 100% = cells with rucaparib alone) 126% | viability ([13]; at 1.25 µM, OCI-C5x cells, without rucaparib) 111% | viability ([13]; at 5 µM, OCI-C5x cells, with rucaparib 10 µM, 100% = cells with rucaparib alone) 114% | viability ([13]; at 5 µM, OCI-C5x cells, without rucaparib) 120% | z-score [5] 1.59 and 0.305
active: viability ([13]; at 0.00122 µM, OCI-P5x cells, without rucaparib) 89.9% | viability ([13]; at 0.00488 µM, OCI-P5x cells, without rucaparib) 91.8% | viability ([13]; at 0.0195 µM, OCI-P5x cells, with rucaparib 20 µM, 100% = cells with rucaparib alone) 98.3% | viability ([13]; at 0.0195 µM, OCI-P5x cells, without rucaparib) 89.5% | viability ([13]; at 0.0781 µM, OCI-P5x cells, without rucaparib) 81.9% | viability ([13]; at 0.313 µM, OCI-P5x cells, with rucaparib 20 µM, 100% = cells with rucaparib alone) 97.2% | viability ([13]; at 0.313 µM, OCI-P5x cells, without rucaparib) 89.8% | viability ([13]; at 1.25 µM, OCI-P5x cells, with rucaparib 20 µM, 100% = cells with rucaparib alone) 96.3% | viability ([13]; at 1.25 µM, OCI-P5x cells, without rucaparib) 84.5% | viability ([13]; at 5 µM, OCI-P5x cells, with rucaparib 20 µM, 100% = cells with rucaparib alone) 89.2% | viability ([13]; at 5 µM, OCI-P5x cells, without rucaparib) 83.9%
1.07 and 0.76 and 0.707: fold change [3, 15]
7820: cell count [11]
4090 and 5760 and 2500: cell count [3, 16]
1.42: SSMD [11]
0.82: z-score [12, 19]

CN(C(=O)CCCOc1ccc2[nH]c(=O)ccc2c1)C1CCCCC1
8910 and 7180 and 9490: cell count [3, 16]
71.5%: viability [10]
8530 and 7310 and 10500: cell count [3, 17]
2.05 and 0.725 and 1.16: fold change [3, 15]
-0.471: z-score [12, 19]
inactive: period change [6] -0.015 h | parasite load remaining [10] 30.5% | inhibition [7] -1% | fluorescence ratio (interference) [8] 1 | remaining activity [2] 117% | fold change [3, 14] 1.04 and 0.982 and 0.9 | outcome [9] | z-score [12, 18] 0.542 | z-score [5] -0.385 and 0.22 and -0.02

COc1ccc(CCN(C)CCc2ccc(OC)c(OC)c2)cc1OC
1.08 and 1.5 and 0.778: fold change [3, 15]
8830 and 6070 and 8850: cell count [3, 16]
9310 and 6560 and 9840: cell count [3, 17]
inactive: period change [6] 0.045 h | inhibition [7] -1% | fluorescence ratio (interference) [8] 1 | remaining activity [2] 104% | fold change [3, 14] 0.949 and 0.925 and 0.899 | fold fluorescence [4] 2.96 [at 139.1 µM] | outcome [9] | z-score [5] -0.285 and -0.27

COC(=O)c1c(C)[nH]c(C)c1C(=O)c1ccccc1Cc1ccccc1
8020 and 4240 and 8010: cell count [3, 17]
7970 and 5070 and 7630: cell count [3, 16]
0.778 and 0.775 and 0.777: fold change [3, 15]
inactive: period change [6] 0.045 h | inhibition [7] -1% | fluorescence ratio (interference) [8] 1 | remaining activity [2] 110% | fold change [3, 14] 0.994 and 1.2 and 0.953 | fold fluorescence [4] 5.89 [at 143.9 µM] | outcome [9] | z-score [5] -0.58 and -0.485

CC(C)NC[C@H](O)COc1cccc2[nH]ccc12
inactive: period change [6] 0.125 h | inhibition [7] -2% | fluorescence ratio (interference) [8] 1 | remaining activity [2] 102% | fold change [3, 14] 0.97 and 0.927 | outcome [9] | z-score [5] -0.095 and -0.03
1.45 and 1.12: fold change [3, 15]
9970 and 8970: cell count [3, 16]
10300 and 9670: cell count [3, 17]
